Some test systems named below: NCI-H23 lung; NCI-H226 lung; NCI-H322M lung; HOP-62 NSCLC; NCI-H460 lung; HOP-92 NSCLC; NCI-H522 lung; A549/ATCC NSCLC; 786-0 renal; COLO 205 colon; DU-145 prostate; K-562 leukemia; MALME-3M melanoma; MDA-MB-231 breast; RXF 393 renal; SF-268 CNS; SF-295 CNS; SF-539 CNS; UACC-257 melanoma; M14 melanoma.
Holding throughout (assay): NCI-60 one-dose screen, 48 h (100 = growth as untreated, 0 = no growth, -100 = all killed)
What all share (conditions): 10 µM unless noted

This is part of a sample that, as a whole, favours compounds with a hit. Of some 83,000 tested, about 20% had one in any assay.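 96-well plates, one dose, 48 hours. Percent growth reported; active if below 10.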 Values without a mark were called inactive. Active and inactive are the calls of the source.

Consider `Fc1ccc2c(c1)c(-c1nc(-c3c[nH]c4ncccc34)cs1)cn2CCCN1CCOCC1`, for which the growth was 76% in the assay with NCI-H23 lung; 59.3% in the assay with NCI-H226 lung; 80.9% in the assay on NCI-H322M lung; 49.9% with HOP-62 NSCLC; 37.8% in the assay with NCI-H460 lung; 23.5% in the assay with HOP-92 NSCLC. Besides, the growth was 41.3% with NCI-H522 lung; 42.6% in the assay on A549/ATCC NSCLC; 57.3% in the assay on 786-0 renal; 18.1% in the assay with COLO 205 colon; 79.8% in the assay with DU-145 prostate; 1.71% (active) in the assay on K-562 leukemia. In addition, the growth in the assay on MALME-3M melanoma was 59.2%; with MDA-MB-231 breast, 36%; in the assay with RXF 393 renal, 39.5%; in the assay on SF-268 CNS, 50.8%; in the assay with SF-295 CNS, 27.5%; with SF-539 CNS it was 67.3%. Further, the growth in the assay with UACC-257 melanoma was 83%; in the assay on M14 melanoma, 34.7%.

`CCOC(=O)C(=Cc1cccc(C#N)c1)C(=O)OCC`: the growth in the assay with NCI-H23 lung is 68.4%; with NCI-H226 lung, 38.1%; in the assay with NCI-H322M lung, 91%; in the assay with HOP-62 NSCLC, 115%; with NCI-H460 lung, 95.9%; with HOP-92 NSCLC it was 63.2%. Further, the growth in the assay on NCI-H522 lung was 16.7%; with A549/ATCC NSCLC, 75.5%; in the assay on 786-0 renal it was 86.4%; with COLO 205 colon, 47.1%; in the assay with DU-145 prostate it was 48%; in the assay with K-562 leukemia it was 22.7%. Besides, the growth with MALME-3M melanoma is 49.9%; with MDA-MB-231 breast it was 55.4%; in the assay with RXF 393 renal, 33.5%; with SF-268 CNS it was 64.1%; in the assay on SF-295 CNS, 95.9%; in the assay with SF-539 CNS it was 62.9%. For the same compound, the growth in the assay on UACC-257 melanoma was 69.6%; in the assay with M14 melanoma, 62.3%.

As to `CCCCCCCCn1ccc2cc(NC(=O)Cn3cc(CN4CCOCC4)nn3)ccc21`, the growth in the assay on NCI-H23 lung was 106%; with NCI-H226 lung, 92.3%; in the assay with NCI-H322M lung, 96.8%; in the assay with HOP-62 NSCLC it was 113%; in the assay with NCI-H460 lung, 101%; in the assay with HOP-92 NSCLC, 70.4%. Moreover, the growth with NCI-H522 lung is 90.4%; with A549/ATCC NSCLC it was 98.3%; in the assay on 786-0 renal, 90.6%; in the assay on COLO 205 colon, 109%; in the assay with DU-145 prostate it was 106%; with K-562 leukemia, 89.1%. Also, the growth with MALME-3M melanoma is 100%; in the assay on MDA-MB-231 breast, 90.5%; with RXF 393 renal it was 91.9%; in the assay on SF-268 CNS it was 106%; in the assay on SF-295 CNS it was 90.1%; with SF-539 CNS, 104%. In addition, the growth with UACC-257 melanoma was 104%; in the assay on M14 melanoma, 91%.

As to `O=C(Nc1cccc(NC(=O)C2CCCCC2)c1)c1ccccn1`, the growth in the assay on NCI-H23 lung was 88.3%; with NCI-H226 lung, 106%; in the assay on NCI-H322M lung, 89.2%; with HOP-62 NSCLC, 100%; with NCI-H460 lung, 114%; with HOP-92 NSCLC it was 112%. Further, the growth in the assay on NCI-H522 lung was 89.9%; with A549/ATCC NSCLC, 102%; in the assay on 786-0 renal, 95%; in the assay on COLO 205 colon, 117%; in the assay with DU-145 prostate, 103%; in the assay on K-562 leukemia, 85.2%. In addition, the growth is 91% in the assay with MALME-3M melanoma; 104% with MDA-MB-231 breast; 125% with RXF 393 renal; 95.7% with SF-268 CNS; 97.9% in the assay with SF-295 CNS; 98.1% with SF-539 CNS. Further, the values for the growth with UACC-257 melanoma and with M14 melanoma were 108% and 91.7%, respectively.

Take `CN(C)c1ccc(/C=C/C(=O)c2ccccc2)cc1`: the growth with NCI-H23 lung was 97.8%; in the assay with NCI-H226 lung, 99.9%; with NCI-H322M lung it was 98.4%; with HOP-62 NSCLC, 81%; with NCI-H460 lung, 105%; in the assay with HOP-92 NSCLC it was 88%. In addition, the growth is 60.3% with NCI-H522 lung; 65.4% in the assay with A549/ATCC NSCLC; 88.8% in the assay on 786-0 renal; 93.7% in the assay on COLO 205 colon; 95.9% with DU-145 prostate; 32% in the assay with K-562 leukemia. Besides, the growth in the assay with MALME-3M melanoma was 82.5%; in the assay on MDA-MB-231 breast, 103%; in the assay on RXF 393 renal, 93.8%; with SF-268 CNS, 89.7%; with SF-295 CNS, 92.7%; in the assay on SF-539 CNS, 89.3%. The growth with UACC-257 melanoma is 62.9%; in the assay with M14 melanoma, 76%.

For `CCn1c2ccc(O)cc2c2c(C)c3c[n+](C(C)C)ccc3c(C)c21`, the growth is 36.3% in the assay on NCI-H23 lung; 66.8% with NCI-H226 lung; 41.8% in the assay on NCI-H322M lung; 43% with HOP-62 NSCLC; 9.02% (active) in the assay with NCI-H460 lung; 51.2% in the assay with HOP-92 NSCLC. The growth is 19.9% with NCI-H522 lung; 69.1% in the assay with A549/ATCC NSCLC; 56.1% in the assay with 786-0 renal; 13.1% with COLO 205 colon; 29.6% in the assay with DU-145 prostate; 41% with K-562 leukemia. Besides, the growth was -6.64% (active) with MALME-3M melanoma; 45.4% in the assay with MDA-MB-231 breast; 53.4% in the assay on RXF 393 renal; 14% with SF-268 CNS; 60.5% in the assay on SF-295 CNS; 38.7% in the assay with SF-539 CNS. In addition, the growth in the assay on UACC-257 melanoma was 37%; in the assay on M14 melanoma, 36.5%.

Take `COc1cc(N2C(=O)[C@H](c3ccccc3)C2c2ccc(SC)cc2)cc(OC)c1OC` (stereo not given in full): the growth in the assay on NCI-H23 lung was 16%; in the assay on NCI-H226 lung, 56.1%; in the assay with NCI-H322M lung it was 37.7%; in the assay with HOP-62 NSCLC, 20.7%; in the assay on NCI-H460 lung, 4.99% (active); with HOP-92 NSCLC it was -0.302% (active). Besides, the growth was -9.45% (active) in the assay with NCI-H522 lung; 4.39% (active) with A549/ATCC NSCLC; 5.94% (active) with 786-0 renal; -52% (active) in the assay on COLO 205 colon; 6.14% (active) with DU-145 prostate; 5.06% (active) with K-562 leukemia. The growth in the assay with MALME-3M melanoma was 63.3%; in the assay on MDA-MB-231 breast, 28%; in the assay with RXF 393 renal it was -4.2% (active); in the assay with SF-268 CNS, 25.3%; in the assay with SF-295 CNS, -6.29% (active); with SF-539 CNS it was 8.41% (active). The growth with UACC-257 melanoma was 33.3%; in the assay with M14 melanoma, 5.09% (active).

`CCCCCCOC(=O)CC1=C(C)/C(=C/c2[nH]c(-c3ccc[nH]3)cc2OC)N=C1C`: the growth is -29.3% (active) in the assay with NCI-H23 lung; -30.6% (active) in the assay with NCI-H226 lung; 11.2% with NCI-H322M lung; -37.8% (active) with HOP-62 NSCLC; -23% (active) with NCI-H460 lung; -27.7% (active) in the assay on HOP-92 NSCLC. Also, the growth in the assay with NCI-H522 lung was -49.5% (active); with A549/ATCC NSCLC, -6.96% (active); with 786-0 renal, -51.8% (active); in the assay on COLO 205 colon, -82.9% (active); in the assay on DU-145 prostate, 5.68% (active); in the assay on K-562 leukemia it was -33.6% (active). For the same compound, the growth in the assay on MALME-3M melanoma was -74% (active); in the assay with MDA-MB-231 breast, -50.7% (active); in the assay with RXF 393 renal it was -56.1% (active); in the assay on SF-268 CNS, -20.8% (active); with SF-295 CNS, -60.4% (active); with SF-539 CNS, -71.3% (active). Besides, the growth with UACC-257 melanoma was -63.9% (active); in the assay on M14 melanoma it was -86.2% (active).

For the origin of these results see PubChem BioAssay (NCI).
